In PubChem BioAssay (NCATS) one finds Potency, activation and viability data, which are given here for 16 compounds.

In assay [1] the target is Cellular tumor antigen p53 (Homo sapiens) (UniProt P04637). As to the kind of experiment: Primary qHTS for small molecule compounds that upregulate eGFP-tagged delta133p53alpha (in N-terminal) cells. (AID 2060322).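 For activation: series mostly up to about 56 µM; 0% = DMSO vehicle and 100% = reference activator.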 Note: nearly all actives have a fitted effect of over 75% in size. Note: potency is the fitted concentration of half-maximal effect. The note with it: NCI-H358 eGFP-delta133p53alpha fluorescence, 24 h; activation: stronger effect = higher value. In short, it runs like this:
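NCI-H358 cells pre-induced 24 h with 10 ng/ml doxycycline to express N-terminal eGFP-delta133p53alpha, then dosed 24 h at 37C without doxycycline; fixed, Hoechst-stained, GFP intensity by laser scanning cytometry, normalized to DMSO (0%) and 57.5 uM 5-azacytidine (100%).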

Assay [2] shares this target. The assay can be described thus: Primary qHTS for small molecule compounds that upregulate eGFP-tagged delta133p53alpha (in C-terminal) cells. (AID 2060324). Note: potency is the fitted concentration of half-maximal effect. In short, it runs like this:
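NCI-H358 cells with doxycycline-inducible D133p53a-eGFP (C-terminal tag), pre-induced 24 h with 100 ng/ml doxycycline, plated 800/well in doxycycline-free medium and treated 24 h at 37 °C with compound titrations. Cells were then fixed and Hoechst-stained, and GFP intensity was read by laser scanning cytometry.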

Assay [3] concerns the target Aldehyde dehydrogenase, mitochondrial (Homo sapiens) (UniProt P05091). As to the kind of experiment: qHTS for Inhibitors of the Aldehyde Dehydrogenase Family (ALDH2) Validation screens (AID 2061302; active = well fitted inhibition curve with a large enough effect; title and protocol of this record describe different tests;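 note: plate controls were DMSO vehicle for no effect and maximal DPI positive control response for full effect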).
Assay [4] has as its target Retinaldehyde dehydrogenase 3 (Homo sapiens) (UniProt P47895). The assay can be described thus: qHTS for Inhibitors of the Aldehyde Dehydrogenase Family (ALDH1A3) Validation screen (AID 2061312). Note: % is set by controls: 0 for no effect and ±100 for the full control effect; nearly all actives have a fitted effect of over 45% in size.
Assay [5] in a line: BET inhibitor-based combinations targeting novel dependencies in MECOM-rearranged (r) AML: SET-2 cell line (AID 2202231).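 For viability: plate controls were DMSO treated cells for no effect and wells without cells for full effect.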 Note: nearly all actives have a fitted effect of over 35% in size. Note: potency is the fitted concentration of half-maximal effect. The note with it: SET-2 AML cells viability, CellTiter-Glo luminescence, 48 h; viability: stronger effect = lower value, concentration not given here. A digest of the protocol:
(§1)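 Here, 11-point titrations of each agent were applied to 500 seeded cells and incubated 48 hr; CellTiter-Glo signal, scaled against DMSO and empty wells, was integrated as AUC, then Z-scored within the individual line.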

Assay [6] in a line: BET inhibitor-based combinations targeting novel dependencies in MECOM-rearranged (r) AML: OCI-AML3 cell line (AID 2202232). Note: nearly all actives have a fitted effect of over 35% in size. Note: potency is the fitted concentration of half-maximal effect. The note with it: Potency: OCI-AML3 viability. A digest of the protocol: as §1
A short description of assay [7]: BET inhibitor-based combinations targeting novel dependencies in MECOM-rearranged (r) AML: HNT-34 cell line (AID 2202234). Note: nearly all actives have a fitted effect of over 35% in size. Note: potency is the fitted concentration of half-maximal effect. A digest of the protocol:
(§2)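 Normalized to DMSO and empty-well controls, the luminescence data from CellTiter-Glo after 48 hr drug exposure were fitted across 11 concentrations. Reported metrics are area under the dose-response curve and its Z-transformed form.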

Assay [8] in a line: BET inhibitor-based combinations targeting novel dependencies in MECOM-rearranged (r) AML: UCSD-AML1 cell line (AID 2202235). Note: nearly all actives have a fitted effect of over 40% in size. Note: potency is the fitted concentration of half-maximal effect. In short, it runs like this:
as §2

Assay [9] can be described thus: BET inhibitor-based combinations targeting novel dependencies in MECOM-rearranged (r) AML: AML-191 cell line (AID 2202236; note: nearly all actives have a fitted effect of over 35% in size; note: potency is the fitted concentration of half-maximal effect). In short, it runs like this: as §1
Assay [10] is described as follows: BET inhibitor-based combinations targeting novel dependencies in MECOM-rearranged (r) AML: AML-194 cell line (AID 2202237; note: nearly all actives have a fitted effect of over 40% in size; note: potency is the fitted concentration of half-maximal effect). A digest of the protocol: as §1
Assay [11] can be described thus: BET inhibitor-based combinations targeting novel dependencies in MECOM-rearranged (r) AML: MV-4-11 cell line (AID 2202233). Note: nearly all actives have a fitted effect of over 45% in size. Note: potency is the fitted concentration of half-maximal effect. In short, it runs like this:
as §2

Values joined by “and” are separate entries in the source; they are usually repeats but may differ in a detail not shown here. Identical values can stand only once. Inconclusive results are not listed. A number with no mark means an inactive call. Active and inactive are the calls of the source. Unless noted, calls come from the whole dose curve; as a rule, active = well fitted curve in the direction sought with a large enough effect; inconclusive = small, poorly fitted or top-dose-only effect, or another doubt; inactive = no such curve, though single readings can be large; an effect the other way counts as inactive or inconclusive.

Sequence of Cellular tumor antigen p53 (Homo sapiens) (P04637 whole entry, looked up): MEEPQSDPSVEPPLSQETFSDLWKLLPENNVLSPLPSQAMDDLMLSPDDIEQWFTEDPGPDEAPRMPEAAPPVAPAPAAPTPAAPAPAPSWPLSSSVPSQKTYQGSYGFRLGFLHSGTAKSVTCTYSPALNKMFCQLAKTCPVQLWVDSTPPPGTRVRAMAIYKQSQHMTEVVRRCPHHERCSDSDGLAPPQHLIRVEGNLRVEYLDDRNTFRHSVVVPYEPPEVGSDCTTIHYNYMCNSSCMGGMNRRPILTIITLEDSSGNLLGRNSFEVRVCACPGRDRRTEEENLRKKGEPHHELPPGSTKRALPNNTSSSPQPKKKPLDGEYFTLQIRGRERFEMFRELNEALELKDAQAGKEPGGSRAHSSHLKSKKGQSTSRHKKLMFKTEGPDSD

With `Nc1ncn([C@@H]2O[C@H](CO)[C@@H](O)[C@H]2O)c(=O)n1`, the Potency in assay [1] was 1.69 µM (active); in assay [2] it was 21.3 µM (active); in [5], 1.05 µM (active); in assay [6], 5.9 µM (active); in assay [7], 4.68 µM (active); in assay [8], 4.68 µM (active). Besides, the Potency is 5.25 µM (active) in assay [9] and 16.6 µM (active) in assay [10]. For the same compound, the Potency result in assay [3] and in [4] was “inactive” each time.
Regarding `Cc1cccc(-c2[nH]ncc2-c2ccc3ncccc3n2)n1`, the activation in assay [1] was 39.6% and -70.9%. Moreover, the Potency entry in assay [2], in [3], in [4], in [6], in assay [11] and in assay [9] was “inactive” each time. For the same compound, the Potency entry in assay [10] was “inactive”. The viability in assay [5] is 105%. The Potency in assay [7] is 20.9 µM (active).
Regarding `CC(C(=O)O)c1cccc(C(=O)c2ccccc2)c1` (stereo not drawn), in assay [1], the activation was 8.47% and 8.5% and -11%. For the same compound, the Potency entry in [2], in assay [3], in [4], in assay [6], in [11] and in [7] was “inactive” throughout. Further, the Potency entry in assay [9] and in assay [10] was “inactive” in each case. In addition, the viability in assay [5] is 117%.
On to `Nc1nnc(-c2cccc(Cl)c2Cl)c(N)n1`, for which the activation in [1] is 5.86% and 2.46% and -39.9%. Besides, the Potency entry in assay [2], in assay [3], in [4], in assay [6], in assay [11] and in [7] was “inactive” throughout. The Potency entry in assay [8], in assay [9] and in [10] was “inactive” throughout. Further, the viability in assay [5] was 116%.
`CCOC(=O)C1=C(O)C(=O)N(Cc2ccccc2)C1`: in assay [1], the activation is -27.1%. For the same compound, the Potency entry in [2], in assay [3], in [4], in assay [6], in [7] and in assay [8] was “inactive” each time. In addition, the Potency entry in assay [9] and in assay [10] was “inactive” in each case. Also, in [5], the viability was 93.1%.
As to `CN(C)c1nc(N(C)C)nc(N(C)C)n1`, in [1], the activation was -31.8% and -1.51% and -37.1%. The Potency result in assay [2], in assay [3], in assay [4], in [6], in assay [11] and in [7] was “inactive” each time. Also, the Potency entry in assay [8], in assay [9] and in assay [10] was “inactive” in each case. The viability in assay [5] was 111%.
Take `CCOC(=O)c1ncn2c1CN(C)C(=O)c1cc(F)ccc1-2`: in assay [1], the activation is -0.975% and -12.6% and 1.77%. In addition, the Potency result in [2], in assay [3], in [4], in [6], in assay [11] and in assay [8] was “inactive” each time. Further, the Potency result in [9] and in assay [10] was “inactive” throughout. In [5], the viability is 114%.
For `COc1cccc(-c2cc(=O)c3ccccc3o2)c1N`, in assay [1], the activation is 10.5% and -44.6%. The Potency entry in [2], in [3], in assay [4] and in [8] was “inactive” in each case. Also, the viability in assay [5] is 100%. Also, the figures for the Potency in assay [6], in [11] and in [9] were 5.25 µM (active), 20.9 µM (active) and 14.8 µM (active), respectively.
On to `Cc1ccc(C(=O)Nc2ccc(S(=O)(=O)O)c3cc(S(=O)(=O)O)cc(S(=O)(=O)O)c23)cc1NC(=O)c1cccc(NC(=O)Nc2cccc(C(=O)Nc3cc(C(=O)Nc4ccc(S(=O)(=O)O)c5cc(S(=O)(=O)O)cc(S(=O)(=O)O)c45)ccc3C)c2)c1`, for which the activation in [1] is -19.3% and -10.7% and -18.3%. Moreover, the Potency entry in [2], in [3], in assay [4], in assay [6], in [11] and in [7] was “inactive” in each case. Moreover, the Potency entry in assay [8], in [9] and in [10] was “inactive” throughout. Further, the viability in assay [5] was 108%.
For the compound `Clc1ccc(C(c2ccccc2Cl)C(Cl)Cl)cc1` (stereo not drawn), in assay [1], the activation was 18.6% and -1.36% and 29.2%. The Potency entry in assay [2], in assay [3], in [4], in [6], in [8] and in assay [9] was “inactive” each time. The Potency entry in assay [10] was “inactive”. Also, the viability in [5] was 70.3%.
As for `Cc1cc(Cl)ccc1OCCCC(=O)NO`, the activation in [1] is 35.3% and -37.1% and -6.7%. Moreover, the Potency entry in assay [2], in assay [3] and in assay [4] was “inactive” throughout. Further, the Potency in assay [5] was 1.32 µM (active); in assay [6] it was 20.9 µM (active); in assay [11] it was 18.6 µM (active); in assay [7], 1.48 µM (active); in [8], 3.72 µM (active); in assay [9], 3.72 µM (active). Further, the Potency in assay [10] was 4.17 µM (active).
With `CC(C)(C)NCC(O)c1ccc(O)c(CO)c1` (stereo not drawn), the activation in assay [1] is -7.9% and 9.21% and -24.1%. The Potency result in assay [2], in [3], in [4], in assay [6], in assay [11] and in assay [8] was “inactive” throughout. The Potency entry in [9] and in assay [10] was “inactive” each time. In addition, in assay [5], the viability is 115%.
For `COC(=O)Nc1nc2ccc(C(=O)c3cccs3)cc2[nH]1`, the activation in [1] is -4.18%. Moreover, the Potency result in [2], in assay [3] and in [4] was “inactive” each time. Also, the Potency in assay [5] is 0.209 µM (active); in [6], 0.0934 µM (active); in assay [11], 0.118 µM (active); in [7], 0.0833 µM (active); in [8], 0.0833 µM (active); in [9], 0.0661 µM (active). The Potency in assay [10] was 0.332 µM (active).
As for `COc1ccc2[nH]cc(CCNC(C)=O)c2c1`, in assay [1], the activation was 4.42% and -13.4% and -16.3%. Also, the Potency entry in assay [2], in assay [3], in assay [4], in [6], in assay [11] and in [7] was “inactive” in each case. Further, the Potency entry in assay [8], in assay [9] and in [10] was “inactive” each time. In addition, the viability in [5] was 124%.
For `CCOC(=O)C(C)Oc1cccc2c(=O)n(CC(=O)Nc3ccc4c(c3)OCCO4)ccc12` (stereo not drawn), the activation in assay [1] is -0.568% and 16.2%. For the same compound, the Potency entry in assay [2], in [3], in [4], in assay [7], in [9] and in [10] was “inactive” throughout. Further, the viability in [5] was 114%. Further, in [6], the Potency was 3.72 µM (active).
Regarding `COc1ccc(C2CNC(=O)C2)cc1OC1CCCC1` (stereo not drawn), in assay [1], the activation is 8.47% and 29.3%. Moreover, the Potency result in [2], in assay [3], in assay [4], in assay [6], in [11] and in assay [7] was “inactive” in each case. Moreover, the Potency entry in assay [9] and in assay [10] was “inactive” throughout. Also, the viability in assay [5] was 119%.
